# Structures can show the parent of a compound that is named as a salt. Screen size: about 1,200 compounds; about 50 (4%) showed activity. Rule as the data show it: all actives reach 1.3 or more but so do some inactives. This excerpt belongs to a sample that is enriched for actives.
# Tested on: Lgr5 (MarsCy1-Lgr5-EGFP, U2OS)
# Experiment: cell-surface Lgr5 expression (SCi1 fluorescence, background-subtracted) relative to WT DMSO (fold of DMSO control); higher = more Lgr5 at the plasma membrane, active = hit call of the paper
# Details: U2OS MarsCy1-Lgr5-EGFP stable; treatment time: overnight; 16 µM; library: Johns Hopkins Clinical Compound Library
row,Structure (SMILES),cell-surface Lgr5 expression
1,"CCCCCCN(C)C [N,N-Dimethylhexylamine]",1.05 (inactive)
2,O=NN(CCCl)C(=O)NC1CCCCC1 [Lomustine],1.37 (inactive)
3,CCC(=O)O[C@H]1[C@H](O[C@@H]2[C@@H](C)[C@H](O[C@H]3C[C@@](C)(OC)[C@@H](O)[C@H](C)O3)[C@@H](C)C(=O)O[C@H](CC)[C@@](C)(O)[C@H](O)[C@@H](C)C(=O)[C@H](C)C[C@@]2(C)O)O[C@H](C)C[C@@H]1N(C)C [Erythromycin estolate],0.567 (inactive)
4,CCOc1ccc2nc(S(N)(=O)=O)sc2c1 [Ethoxzolamide (6-Ethoxy-2-benzothiazolesulfonamide)],1.15 (inactive)
5,CCc1cc(Cl)c(OC)c(C(=O)NC[C@@H]2CCCN2CC)c1O [Eticlopride hydrochloride (S)],1.52 (active)
6,CCN1CCCC1CNC(=O)c1cc(S(N)(=O)=O)ccc1OC (racemic) [Sulpiride (+/-)-],1.07 (inactive)
7,O=C([O-])C(=O)[O-].O=C([O-])C(=O)[O-].O=C([O-])C(=O)[O-].[Ce+3].[Ce+3] [Cerium oxalate],1.08 (inactive)
8,COC(=O)c1ccc(O)c2nc3c(C=O)c(O)cc(O)c3nc12 [Lomofungin],0.884 (inactive)
9,COc1ccnc(C[S+]([O-])c2nc3cc(OC(F)F)ccc3[nH]2)c1OC (configuration not stated) [Pantoprazole],1.01 (inactive)
10,OC(CCCN1CCC(O)(c2ccc(Cl)cc2)CC1)c1ccc(F)cc1 (configuration not stated) [Haloperidol metabolite II],1.18 (inactive)
11,CCCCCCCCCCCCCCc1ccc(S(=O)(=O)O)cc1.OCl [Oxychlorosene],0.635 (inactive)
12,CC(=O)OCC(=O)[C@@]1(O)[C@@H](C)C[C@H]2[C@@H]3CCC4=CC(=O)C=C[C@]4(C)[C@@]3(F)[C@@H](O)C[C@@]21C [Betamethasone 21-acetate],1.53 (active)
13,CC(=O)OCC(=O)[C@@]1(O)[C@@H](C)C[C@H]2[C@@H]3CCC4=CC(=O)C=C[C@]4(C)[C@@]3(F)[C@@H](O)C[C@@]21C,1.59 (active)
14,C[C@H]1C[C@H]2[C@@H]3CCC4=CC(=O)C=C[C@]4(C)[C@@]3(F)[C@@H](O)C[C@]2(C)[C@@]1(O)C(=O)CO,1.45 (active)
15,C[C@@H]1C[C@H]2[C@@H]3CCC4=CC(=O)C=C[C@]4(C)[C@@]3(F)[C@@H](O)C[C@]2(C)[C@H]1C(=O)CO,1.41 (inactive)
16,C[C@H]1C[C@H]2[C@@H]3CCC4=CC(=O)C=C[C@]4(C)[C@@]3(F)[C@@H](O)C[C@]2(C)[C@@]1(O)C(=O)COP(=O)(O)O [Betamethasone sodium phosphate],1.35 (active)
17,C[C@@H]1C[C@H]2[C@@H]3CCC4=CC(=O)C=C[C@]4(C)[C@@]3(F)[C@@H](O)C[C@]2(C)[C@@]1(O)C(=O)COP(=O)(O)O,1.26 (inactive)
18,C[C@H]1C[C@H]2[C@@H]3CCC4=CC(=O)C=C[C@]4(C)[C@@]3(Cl)[C@@H](O)C[C@]2(C)[C@@]1(O)C(=O)CO [Beclomethasone],1.36 (active)
19,O=P([O-])([O-])O.[K+].[K+] [Potassium phosphate dibasic],1.09 (inactive)
20,O.O.O.O.O.O.[Br-].[Br-].[Sr+2] [Strontium bromide hexahydrate],0.469 (inactive)
21,"Nc1ccc2cc3ccc(N)cc3nc2c1 [Proflavine hemisulfate salt hydrate, powder]",1.06 (inactive)

row,Structure (SMILES),cell-surface Lgr5 expression
1,CCCCCCCCCCCCCCCCCC(=O)[O-].CCCCCCCCCCCCCCCCCC(=O)[O-].[Zn+2] [Zinc stearate],0.658 (inactive)
2,C=CC[N+]1([C@H]2C[C@H]3[C@@H]4CC[C@H]5C[C@H](O)[C@@H](N6CCOCC6)C[C@]5(C)[C@H]4CC[C@]3(C)[C@H]2OC(C)=O)CCCC1 [Rocuronium bromide (Zemuron)],1.2 (inactive)
3,CCCCC(C)(O)C/C=C/[C@H]1[C@H](O)CC(=O)[C@@H]1CCCCCCC(=O)OC (mixture of isomers) [Misoprostol],1.07 (inactive)
4,O=C(Cc1cccs1)N[C@@H]1C(=O)N2C(C(=O)O)=C(/C=C/c3ccc([N+](=O)[O-])cc3[N+](=O)[O-])CS[C@H]12 [Nitrocefin],0.867 (inactive)
5,CCOC(C)OCC [Acetal],1.06 (inactive)
6,C=C1C[C@H]2[C@@H]3C=C(C)C4=CC(=O)CC[C@]4(C)[C@H]3CC[C@]2(C)[C@@]1(OC(C)=O)C(C)=O [Melengestrol acetate],1.58 (active)
7,CC(=O)O[C@]1(C(C)=O)CC[C@H]2[C@@H]3C=C(Cl)C4=CC(=O)CC[C@]4(C)[C@H]3CC[C@@]21C [Chlormadinone acetate],1.09 (inactive)
8,CC(=O)O[C@]1(C(C)=O)CC[C@H]2[C@@H]3C=C(C)C4=CC(=O)CC[C@]4(C)[C@H]3CC[C@@]21C [Megestrol Acetate],1.29 (inactive)
9,CO[C@H]1C=CO[C@@]2(C)Oc3c(C)c(O)c4c(O)c(c(C=O)c(O)c4c3C2=O)NC(=O)C(C)=CC=C[C@H](C)[C@H](O)[C@@H](C)[C@@H](O)[C@@H](C)[C@H](OC(C)=O)[C@@H]1C [3-formyl Rifamycin],1.12 (inactive)
10,O=C([O-])[O-].[Ca+2] [Calcium carbonate],0.936 (inactive)
11,COC(=O)Nc1nc2cc([S+]([O-])c3ccccc3)ccc2[nH]1 (configuration not stated) [Oxfendazole],1.18 (inactive)
12,O=[N+]([O-])c1ccc(O)cc1 [4-Nitrophenol],1.17 (inactive)
13,[Na+].[OH-] [Sodium hydroxide],0.75 (inactive)
14,COc1ccc2cc([C@H](C)C(=O)O)ccc2c1 [Naproxen (s-6-methoxy methyl 2-naphthalene acetic acid)],0.783 (inactive)
15,COc1ccc2cc(CCC(C)=O)ccc2c1 [Nabumetone],1.32 (active)
16,COc1ccc2cc([C@H](C)C(=O)O)ccc2c1 [Naproxen sodium],1.03 (inactive)
17,"COc1ccc(C(=O)c2ccccc2O)c(O)c1 [Dioxybenzone (2,2'-Dihydroxy-4-methoxybenzophenone)]",0.985 (inactive)
18,O=C([O-])C[NH+](CC(=O)[O-])CC(=O)[O-].O=C([O-])C[NH+](CC(=O)[O-])CC(=O)[O-].O=C([O-])C[NH+](CC(=O)[O-])CC(=O)[O-].[Na+].[Na+].[Na+].[Na+].[Na+].[Na+].[Na+].[O]=[Bi][O]C(=O)C[NH+](CC(=O)[O-])CC(=O)[O-] [Bismuth Sodium Triglycollamate (Nitrilotriacetic acid)],1.08 (inactive)
19,COc1ccc2[nH]c([S+]([O-])Cc3ncc(C)c(OC)c3C)nc2n1 (configuration not stated) [Tenatoprazole],1.17 (inactive)
20,[I-].[Na+] [Sodium iodide],1.13 (inactive)
21,"C[C@@H](C1=C(CCN(C)C)Cc2ccccc21)c1ccccn1 [Dimethindene (S, +) maleate]",1.32 (inactive)

row,Structure (SMILES),cell-surface Lgr5 expression
1,CCCCCCCCCCCCN [Dodecylamine],0.823 (inactive)
2,C[N+](C)(CCOc1ccccc1)Cc1ccccc1.O=C([O-])c1cc2ccccc2cc1O [Bephenium hydroxy-naphthoate],1.05 (inactive)
3,CCCCCCCCCCCC[N+](C)(C)Cc1ccccc1,0.391 (inactive)
4,Cc1cc(C(C)(C)CC(C)(C)C)ccc1OCCOCC[N+](C)(C)Cc1ccccc1 [Methylbenzethonium chloride],1.67 (active)
5,CC(=O)SCC(Cc1ccccc1)C(=O)NCC(=O)OCc1ccccc1 (configuration not stated) [Racecadotril],1.24 (inactive)
6,N.O=C(O)CC(O)(CC(=O)O)C(=O)O.[Fe+3] [Ferric ammonium citrate],1.06 (inactive)
7,N=C(N)N [Guanidine hydrochloride],0.767 (inactive)
8,O.O.O.O.O.O.O.O=S(=O)([O-])[O-].[Mg+2] [Magnesium sulfate],1.04 (inactive)
9,C=CC1=C(C(=O)O)N2C(=O)[C@@H](NC(=O)/C(=N\O)c3csc(N)n3)[C@H]2SC1 [Cefdinir],1.06 (inactive)
10,O=C(O[C@@H]1Cc2c(O)cc(O)cc2O[C@@H]1c1ccc(O)c(O)c1)c1cc(O)c(O)c(O)c1 [Epicatechin gallate (-)],1.14 (inactive)
11,NCCc1ccc(O)c(O)c1 [3-hydroxytyramine (Dopamine)],1.43 (active)
12,"N[C@@H](Cc1ccc(O)c(O)c1)C(=O)O [Levodopa (L-beta-3,4-Dihydroxyphenylananine)]",0.449 (inactive)
13,NCCc1ccc(O)c(O)c1 [Dopamine (3-Hydroxytyramine hydrochloride)],1.51 (active)
14,"C[C@](N)(Cc1ccc(O)c(O)c1)C(=O)O [Methyl-DOPA (alpha-methyl-L-beta-3,4-dihydroxyphenylalanine)]",0.929 (inactive)
15,CC(=O)N[C@@H](CCC(N)=O)C(=O)O [Aceglutamide (N-acetyl-L-glutamine)],1.2 (inactive)
16,CN1CC(O)C2=C/C(=N/NC(N)=O)C(=O)C=C21 (configuration not stated) [Carbazochrome (Adrenochrome semicarbazone)],1.16 (inactive)
17,Cc1cc(N)c2ccccc2c1O [Vitamin K5 hydrochloride],0.778 (inactive)
18,O=P([O-])(O)O.[K+] [Potassium phosphate monobasic],1.24 (inactive)
19,C[C@@H]1C[C@H]2[C@@H]3C[C@H](F)C4=CC(=O)C=C[C@]4(C)[C@@]3(F)[C@@H](O)C[C@]2(C)[C@@]1(O)C(=O)CO [Flumethasone],1.48 (active)
20,C[C@@H]1C[C@H]2[C@@H]3C[C@H](F)C4=CC(=O)C=C[C@]4(C)[C@@]3(F)[C@@H](O)C[C@]2(C)[C@@]1(O)C(=O)COC(=O)C(C)(C)C [Flumethasone pivalate],1.37 (active)
